PubChem BioAssay
Values without a mark were called inactive. Activity calls are given as the source filed them. Unless noted, no stated cut-off is given here; in the data, active means inhibition above about 25%; inactive means the rest.

How the values were obtained:
[1] = biological target: Nuclear receptor coactivator 1 (Homo sapiens) (UniProt Q15788); test: NCOA1 GAL4-fusion reporter inhibition – cell-based, luminescence, quadruplicate, confirmation (AID 588820;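 active means mean inhibition above 46.68%, the untreated control wells mean plus 3 SD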;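 further: 0% = DMSO wells and 100% = gossypol 36 µM treated wells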); conditions: HEK293 GAL4-SRC1 luciferase reporter, at 3.6 µM, active compounds read high
[2] = repression of VP16-driven luciferase reporter – cell-based, luminescence, high throughput, counter-screen for SRC1 inhibitor project (AID 588824); conditions: cell-based VP16 transactivation luciferase luminescence; at 3.6 µM; active compounds read high

Sequence of Nuclear receptor coactivator 1 (Homo sapiens) (Q15788 whole entry, looked up, the tested form may be a part): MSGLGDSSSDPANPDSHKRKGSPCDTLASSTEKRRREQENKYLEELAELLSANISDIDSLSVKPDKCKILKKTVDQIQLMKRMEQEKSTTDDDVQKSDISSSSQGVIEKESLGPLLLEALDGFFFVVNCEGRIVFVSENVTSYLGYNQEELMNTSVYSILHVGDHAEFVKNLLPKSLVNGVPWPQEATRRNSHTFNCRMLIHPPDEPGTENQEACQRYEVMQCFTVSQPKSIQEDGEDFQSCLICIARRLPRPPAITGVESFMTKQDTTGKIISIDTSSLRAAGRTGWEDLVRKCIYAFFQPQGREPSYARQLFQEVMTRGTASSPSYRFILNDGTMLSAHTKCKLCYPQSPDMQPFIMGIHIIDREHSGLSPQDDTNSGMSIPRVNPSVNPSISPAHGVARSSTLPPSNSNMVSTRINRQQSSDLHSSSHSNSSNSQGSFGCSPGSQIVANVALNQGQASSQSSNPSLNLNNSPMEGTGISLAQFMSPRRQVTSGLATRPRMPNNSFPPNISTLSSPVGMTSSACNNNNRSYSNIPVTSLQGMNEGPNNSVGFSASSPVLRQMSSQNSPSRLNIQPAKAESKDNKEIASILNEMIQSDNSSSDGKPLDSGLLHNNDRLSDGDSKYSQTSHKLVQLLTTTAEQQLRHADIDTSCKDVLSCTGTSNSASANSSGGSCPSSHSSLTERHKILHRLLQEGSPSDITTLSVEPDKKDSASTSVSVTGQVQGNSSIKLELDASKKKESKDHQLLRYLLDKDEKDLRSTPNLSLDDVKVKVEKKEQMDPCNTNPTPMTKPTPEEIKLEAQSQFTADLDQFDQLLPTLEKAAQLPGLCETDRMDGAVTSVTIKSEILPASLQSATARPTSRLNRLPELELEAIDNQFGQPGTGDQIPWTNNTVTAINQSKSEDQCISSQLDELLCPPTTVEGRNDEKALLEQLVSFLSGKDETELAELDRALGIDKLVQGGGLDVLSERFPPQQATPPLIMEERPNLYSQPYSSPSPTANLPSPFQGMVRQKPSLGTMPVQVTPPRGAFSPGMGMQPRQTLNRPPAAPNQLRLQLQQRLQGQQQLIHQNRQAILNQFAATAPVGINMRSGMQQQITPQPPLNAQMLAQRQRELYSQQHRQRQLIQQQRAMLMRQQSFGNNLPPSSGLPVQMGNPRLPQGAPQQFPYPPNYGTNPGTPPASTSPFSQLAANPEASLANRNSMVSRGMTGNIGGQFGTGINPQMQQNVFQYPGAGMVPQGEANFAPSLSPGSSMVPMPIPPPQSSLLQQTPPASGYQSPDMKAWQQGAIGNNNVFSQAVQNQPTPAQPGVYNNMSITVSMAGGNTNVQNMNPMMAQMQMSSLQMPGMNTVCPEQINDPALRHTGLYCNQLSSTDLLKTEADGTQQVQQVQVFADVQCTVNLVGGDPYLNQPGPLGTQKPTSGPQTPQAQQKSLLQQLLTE

Row | SMILES | inhibition [1] [%] | inhibition [2]
1 | Cc1oc(-c2ccc(Cl)cc2)nc1CS(=O)CC(=O)NCCCN1CCN(Cc2ccccc2)CC1 (stereo unspecified) | -11 | 27.4% (active)
2 | CCOC(=O)N1CCN(Cc2nc(Cc3cccc(C(F)(F)F)c3)no2)CC1 | -24.9 | -12.2%
3 | COc1ccc2c(c1)c(C(C)=O)c(C)n2-c1ccccc1 | 13.5 | 19.1%
4 | COc1ccc(CCN(C)C(=O)c2cc(S(=O)(=O)N3CCCCC3)ccc2Cl)cc1OC | -9.24 | 8.04%
5 | COc1ccccc1C(NC(C)=O)c1cc(Cl)c2cccnc2c1O (stereo unspecified) | 31.7 | 26.6% (active)
6 | Cc1ccc(Oc2ccccc2NC(=O)CSCC(=O)Nc2cc(C)on2)cc1 | 1.59 | 16.1%
7 | CC(=O)c1cccc(NC(=O)c2cc(Cl)sc2Cl)c1 | -60.7 | -30.6%
8 | CCN1CCN(S(=O)(=O)c2cc(OCC(=O)NC3CCCCC3)c(C)cc2Cl)CC1 | -7.06 | 31.1% (active)
9 | O=C(NC(=S)NCC1CCCO1)c1ccccc1[N+](=O)[O-] (stereo unspecified) | -12.7 | -12%
10 | Cc1ccc(NNC(=O)C(=O)N2CCCCC2)cc1 | -16.9 | 11.6%
11 | CCOc1cccc(/C=N/NC(=O)c2cc(C3CC3)[nH]n2)c1O | 21.5 | 21.7%
12 | Cc1sc2ncn3ncnc3c2c1C | 37.9 | 27.7% (active)
13 | CC(=NCc1cccc(Cl)c1)c1nc(-c2ccco2)oc1O | 4.53 | 45% (active)
14 | C=C1C(=O)O[C@@]23[C@H]1CC[C@@H](C)[C@@H]2CC[C@@]1(C)O[C@@H]31 | 1.63 | 7.69%
15 | Cc1ccc(S(=O)(=O)N(C)C)cc1NC(=O)COC(=O)CCC1CCCC1 | 8.06 | 5.41%
16 | COc1ccc(CN(C(=O)CSc2nnc(-c3c[nH]c4ccccc34)o2)c2ccc(F)cc2)cc1OC | -67.5 | -22.2%
17 | CCN(CC(=O)Nc1ccccc1C(F)(F)F)C(=O)c1ccc2[nH]c3c(c2c1)CC(C)CC3 (stereo unspecified) | -11.7 | -8.04%

Row | SMILES | inhibition [1] [%] | inhibition [2]
18 | COc1ccc(NC(=O)c2ccccc2Cl)cc1NC(=O)CN1CCOCC1 | -11.8 | -7.93%
19 | CC(C)Oc1ccccc1NC(=O)CSc1nc2ccccc2c(=O)n1C | -5.84 | 13.4%
20 | CN(C1CCCCC1)S(=O)(=O)c1ccc(NC(=O)C2CCCCC2)cc1 | -0.79 | 11%
21 | O=C(NC1CCCC1)C1CCN(C(=O)c2cccc(Cl)c2)CC1 | -22.6 | -3.66%
22 | Cc1cccc(NC(=O)CSc2nnc(NC(=O)C3CC3)s2)c1C | -3.25 | 6.7%
23 | COc1ccc(NC(=O)CN(C)C(=O)c2ccc(N3CCCCC3)c([N+](=O)[O-])c2)cc1 | -5.37 | -5.37%
24 | COc1ccc(Nc2nc(-c3cccs3)nc3ccccc23)cc1S(=O)(=O)N1CCOCC1 | -30.8 | -9.26%
25 | COc1ccccc1CNC(=O)C(=O)NCCC1CCCCN1S(=O)(=O)c1ccc(C)cc1 (stereo unspecified) | 26.4 | 7.29%
26 | O=C(Nc1ccc2c(c1)N(S(=O)(=O)c1cccs1)CCC2)c1c(F)cccc1F | -8.08 | -5.05%
27 | Brc1ccc2ncnc(NCc3ccco3)c2c1 | 32.1 | 31.2% (active)
28 | Cc1ccc2nc(C)c3c(c2c1)N(c1ccc(F)cc1)CC3 | 16.4 | 30.5% (active)
29 | CC(C)(C)c1cc(C(=O)C[n+]2ccc(C(=O)NCCCO)cc2)cc(C(C)(C)C)c1O | -6.91 | -12.9%
30 | O=C1c2cccc(OCc3ccc(F)cc3)c2CCN1Cc1ccc(F)cc1 | 21.3 | 33.4% (active)
31 | Cc1ccccc1CN1CCC(Oc2ccc(C(=O)NCc3ccccn3)cc2)CC1 | -15.8 | 8.1%
32 | Cc1ccc(CNc2ncnc3ccc(-c4ccc(CO)o4)cc23)o1 | 11.8 | 14.7%
33 | Cc1cc[n+](CC(=O)Nc2cccc(C)c2)cc1 | -8.15 | 1.99%
